This is a sample that favours compounds with a hit; in the whole collection about 11% have one here.
HPGD inh: qHTS Assay for Inhibitors of HPGD (15-Hydroxyprostaglandin Dehydrogenase); 15-hydroxyprostaglandin dehydrogenase [NAD(+)] (Homo sapiens), P15428; Potency, µM, for inactives: at the highest dose activity change, negative = inhibition, actives largely listed as inhibitors; purified HPGD, NADH fluorescence kinetic, PGE2 substrate; AID 894, 2007; actives 4.3% (n = 150,000); further: potency means the concentration at half of the fitted maximal effect
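NADH formation kinetics: reaction with 30 uM PGE2 and 1 mM NAD+ (final), 20 nM enzyme, Tris-HCl pH 8 with Tween 20, after 15 min compound preincubation at room temperature. Fluorescence change, last versus first of five reads.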
ALDH1A1 block: qHTS Assay for Inhibitors of Aldehyde Dehydrogenase 1 (ALDH1A1); Aldehyde dehydrogenase 1A1 (Homo sapiens), P00352; Purified ALDH1A1, NADH fluorescence, propionaldehyde substrate; Potency, µM (highest dose often 75.3 µM), inactives show at the highest dose activity, negative = inhibition, usual class: inhibitors; actives 7.3% (n = 220,000); AID 1030, 2008;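 further: potency means the concentration at half of the fitted maximal effect; plate controls were no enzyme wells and a reference inhibitor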
Target sequence (P00352 whole entry, looked up): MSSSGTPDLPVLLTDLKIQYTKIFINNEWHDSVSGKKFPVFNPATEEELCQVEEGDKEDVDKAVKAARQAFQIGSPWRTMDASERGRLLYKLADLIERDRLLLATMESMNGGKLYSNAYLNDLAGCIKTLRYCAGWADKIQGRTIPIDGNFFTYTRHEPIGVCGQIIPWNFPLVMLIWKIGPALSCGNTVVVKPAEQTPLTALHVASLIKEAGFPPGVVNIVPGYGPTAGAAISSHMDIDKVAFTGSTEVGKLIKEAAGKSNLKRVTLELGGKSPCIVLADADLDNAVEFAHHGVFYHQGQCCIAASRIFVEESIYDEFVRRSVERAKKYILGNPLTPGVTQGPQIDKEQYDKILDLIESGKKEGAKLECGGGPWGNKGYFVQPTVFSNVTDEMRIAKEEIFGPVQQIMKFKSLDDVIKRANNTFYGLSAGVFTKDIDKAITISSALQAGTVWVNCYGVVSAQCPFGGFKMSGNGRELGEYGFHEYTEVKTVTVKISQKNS
PNC inhibitor: High Content Assay for Compounds that inhibit the Assembly of the Perinucleolar Compartment; activity change (PNC), negative = inhibition, % at 10 µM; AID 2417, 2010; actives 3.1% (n = 140,000); PC3M PTB-GFP, PNC prevalence imaging, 16 h; active compounds read low;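 active means readout at or below -70, meaning at least 70% loss of cells showing the perinucleolar compartment, a nuclear body marking cancer cells; inconclusive means readout between -30 and a set limit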;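 further: plate controls were DMSO wells for no effect and camptothecin positive control wells for full effect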
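Compounds are pinned in duplicate onto adhered PC3M cells stably expressing GFP-tagged PTB and incubated 16 h at 37 C. Cells are then fixed, nuclei stained with Hoechst, and PNC-positive cells counted.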
* hit, by the source's call; ? = inconclusive; · = no result given; [ ] = dose if it differs, or a comment. Unless noted, the call rests on the fitted dose curve; in most records, active means well fitted inhibition curve with a large enough effect (not every such curve was filed as active); inconclusive means small, poorly fitted or top-dose-only effect, or another doubt; inactive means no such curve, though single readings can be large or run the other way. Unless noted, on the % scale 0 is the no-effect control and ±100 the full control effect.

SMILES	HPGD inh	ALDH1A1 block	PNC inhibitor
CCCCNC(=S)NCc1ccc2[nH]c(C)cc2c1	-11%	-5%	-115*
O=C(NCCO[N+](=O)[O-])c1cccnc1	-7%	-1%	·
COC(=O)C(C)N1C(=O)S/C(=C/c2cc(C)n(-c3ccccn3)c2C)C1=O (stereo not drawn)	-5%	?	15
O=Cc1ccc(-c2ccccc2C(=O)O)o1	·	-10%	·
O=C(Cc1ccccc1)NCC(=O)OCC(=O)c1ccc([N+](=O)[O-])cc1	-2%	1.4µM*	?
O=S(=O)(Nc1ccc2c(c1)OCCO2)c1ccc2oc3ccccc3c2c1	28µM*	?	38
O=C(CNC(=O)c1ccco1)OC(C(=O)c1ccccc1)c1ccccc1 (stereo not drawn)	-10%	-1%	-1
C=CCc1cc(C=O)cc(OC)c1OCc1c(Cl)cccc1Cl	-14%	?	28
O=C(COC(=O)c1ccc2[nH]c3c(c2c1)CCCC3)Nc1ccccc1	-9%	-1%	4
O=C(CCCC(=O)OCC(=O)c1cccs1)Nc1ccc(Oc2ccccc2)cc1	-26%	?	13
CCOc1ccccc1C1CC(=O)Nc2cc3c(cc21)OCCO3 (stereo not drawn)	-22%	-9%	-86*
O=C(CCCc1nc2ccccc2s1)NCc1ccc(F)cc1	25µM*	?	?
CC(N)=NCCC[C@H](N)C(=O)O	2%	1%	·
Cc1ccc(OCc2nnc(SCc3cc(=O)[nH]c4ccccc34)n2-c2ccccc2)cc1	11µM*	8%	-26
CC(=O)N1CCN(c2ccc(NC(=O)c3ccc(N4CCCC4)c([N+](=O)[O-])c3)cc2Cl)CC1	-5%	7.9µM*	?
Fc1cc(F)c(C2SCCN2C(=S)Nc2cccc(C(F)(F)F)c2)c(F)c1 (stereo not drawn)	·	14µM*	·
COC(=O)c1cc(=O)nc2sc3ccccc3n12	-6%	?	15
O=Cc1cn(-c2ccccc2)nc1-c1ccc2c(c1)OCCO2	-13%	18µM*	?
Cn1cnc([N+](=O)[O-])c1[Se]c1nc(N)nc2c1ncn2[C@@H]1O[C@@H](CO)[C@H](O)[C@@H]1O	-8%	6%[13.5 µM]	·
CC(=O)COc1ccc2c(C)c(C)c(=O)oc2c1	274%	?	31
CCN(CC)S(=O)(=O)c1ccc(NN)nc1	·	-7%	·
O=C(Nc1cc(S(=O)(=O)Nc2ccc(Cl)cc2)ccc1O)c1ccc(S(=O)(=O)N2CCCCCC2)cc1	·	3.2µM*	·
CN(C)c1ccc(CC(=O)c2nc3ccccc3s2)cc1	-8%	7.1µM*	-27
COC(=O)C1C(=O)c2c([nH]c(C(=O)OC3CCCCC3)c2C)CC1C (stereo not drawn)	-7%	-1%	90
O=C(Nc1nnc(C2CC2)s1)c1ccncc1	-18%	15%	53
SMILES	HPGD inh	ALDH1A1 block	PNC inhibitor
COc1cccc(OC)c1OCCCOc1ccc(C)cc1Br	22µM*	2%	80
CC(=O)Nc1ccc(S(=O)(=O)NCc2csc(C)n2)cc1	0%	-7%	71
O=C(NC1CCCCC1)C(c1ccc(F)cc1)N(Cc1ccc2c(c1)OCO2)C(=O)c1cnsn1 (stereo not drawn)	-4%	14%	?
CCOc1ccccc1N/C(=C(/C(Cl)=C(Cl)Cl)[N+](=O)[O-])n1cncn1	-16%	20µM*	10
O=C(CC(C(=O)O)c1ccc(Cl)cc1)c1ccccc1 (stereo not drawn)	·	3%	·
Cc1ccc(C(=O)N/N=C2\CCSC2)cc1[N+](=O)[O-]	-7%	13µM*	24
CCCCCC(O)/C=C/C=C\CCCCCCCC(=O)O (stereo not drawn)	-2%	4%	·
COc1cc(NC(=S)N2CCN(c3ccccn3)CC2)cc(OC)c1	·	-6%	33
CC(=O)c1ccc(N2CCN(S(=O)(=O)c3cccc(S(=O)(=O)N4CCOCC4)c3)CC2)cc1	-7%	16%	-5
CCN(C(=O)CCS(=O)(=O)c1ccc(Br)cc1)c1ccc2c(c1)OCO2	-10%	16µM*	12
O=C(O)CSc1nnc2c3ccccc3c3ccccc3c2n1	-8%	?	·
O=C(c1ccc(Cl)nc1)N1CCN(C/C=C/c2ccccc2)CC1	·	1%	·
Cc1c(CN2CCC(CO)(CCOc3ccccc3)CC2)c(=O)n(-c2ccccc2)n1C	·	9%	·
CCOc1cccc(NC(=O)C2CC(=O)NC(=Nc3ccccc3)S2)c1 (stereo not drawn)	5%	3%	-4
CC(NC(=O)c1ccc(CS(=O)(=O)c2ccc(Cl)cc2)o1)c1ccc2c(c1)OCCO2 (stereo not drawn)	-9%	?	-1
COc1ccc2c(c1O)C(=O)c1ccccc1C2=O	·	9%	·
c1ccc2c[n+](CCCC[n+]3ccc4ccccc4c3)ccc2c1	-4%	-3%[13.5 µM]	·
Cc1cccc(-c2noc(-c3ccc(Cl)cc3[N+](=O)[O-])n2)c1	14µM*	-1%	-7
Cc1cc(C)nc(NC(=O)CSc2nc3ccccc3s2)n1	-13%	-1%	12
Cc1sc(NC(=O)c2sc3nc4c(C)cccc4cc3c2N)c(C#N)c1C	7.1µM*	2.8µM*	?
CC(NC(=O)Cn1cccc1C(=O)c1ccccc1)c1ccc2c(c1)OCCO2 (stereo not drawn)	·	-8%	·
COCCCNS(=O)(=O)c1ccc(OC)c(Cl)c1Cl	-9%	10µM*	21
O=C(NCc1ccco1)C(c1ccccc1)N(C(=O)Cc1cccs1)c1ccccc1F (stereo not drawn)	-12%	-3%	-30
CC1CCN(C(=O)CN2C(=O)C(=O)c3ccccc32)CC1	-7%	0.35µM*	-21
CC1=CC(C)(C)Nc2ccc(OC(=O)CCN3C(=O)c4ccccc4C3=O)cc21	-6%	?	-2
SMILES	HPGD inh	ALDH1A1 block	PNC inhibitor
Cc1ccc([N+](=O)[O-])cc1NC(=O)Cc1ccc(F)cc1	·	9%	·
Cc1ccc(C2CC(=O)Oc3ccc(C(C)(C)C)cc32)cc1 (stereo not drawn)	-23%	-13%	·
NC(=O)CSc1nccn1Cc1ccc(Cl)cc1	·	5%	·
Cc1cc(-c2csc(N)n2)c(C)n1CCc1ccccc1	-4%	?	-108*
CC1(C)CC(=O)C(N=Nc2ccc3ncsc3c2)=C(O)C1	-23%	4.5µM*	-3
O=C(COC(=O)c1cccnc1)NC1CCCc2ccccc21 (stereo not drawn)	·	-3%	·
CC1(c2ccc(O)cc2)NC(=O)N(c2ccccc2)N1 (stereo not drawn)	·	12%	·
CCc1n[nH]c2c1/C(=N\O)CC(C)(C)C2	-6%	2%	-17
NCCCC[C@@H]1NC(=O)[C@H](CCC(=O)O)NC(=O)c2cc([N+](=O)[O-])cc(I)c2OCC[C@@H](C(N)=O)NC1=O	-5%	-3%	46
COc1ccc(NC(=O)C2CCN(C(=O)c3cccs3)CC2)cc1OC	-6%	?	-7
O=C(COC(=O)c1n[nH]c2ccccc12)Nc1cccc(S(=O)(=O)N2CCOCC2)c1	·	7%	·
Cc1cc(O)c(C)c(O)c1C(=O)O	-4%	-1%	·
COCC(=O)N(Cc1cc2ccccc2[nH]c1=O)c1ccc(OC)cc1	-20%	32µM*	-16
O=C(Nc1ccncc1)c1ccc2c(c1)C(=O)N(CC1CCCO1)C2=O (stereo not drawn)	-17%	5.6µM*	-4
COCCNCCCOc1ccc(C(C)(C)c2ccccc2)cc1	-17%	?	23
CCC1CCCCN1C(=O)c1sc2ncnc(N(CC)CC)c2c1C (stereo not drawn)	·	0%	·
COc1cc2c(cc1O)C(Cc1ccc(O)cc1)[N+](C)(C)CC2 (stereo not drawn)	-16%	-5%	·

Source: PubChem (National Center for Advancing Translational Sciences (NCATS))
